IP6K1 inhibitor = inhibitors of human IP6K1; Q92551; IP6K1 kinase, ADP-Glo luminescence, 2 h; hits give low values; activity change, % (series mostly up to about 58 µM); actives 0.81% (n = 140,000); in the data active = activity change below about -25%; note: % is set by controls: 0 for no effect and ±100 for the full control effect
Target sequence (Q92551 whole entry, looked up): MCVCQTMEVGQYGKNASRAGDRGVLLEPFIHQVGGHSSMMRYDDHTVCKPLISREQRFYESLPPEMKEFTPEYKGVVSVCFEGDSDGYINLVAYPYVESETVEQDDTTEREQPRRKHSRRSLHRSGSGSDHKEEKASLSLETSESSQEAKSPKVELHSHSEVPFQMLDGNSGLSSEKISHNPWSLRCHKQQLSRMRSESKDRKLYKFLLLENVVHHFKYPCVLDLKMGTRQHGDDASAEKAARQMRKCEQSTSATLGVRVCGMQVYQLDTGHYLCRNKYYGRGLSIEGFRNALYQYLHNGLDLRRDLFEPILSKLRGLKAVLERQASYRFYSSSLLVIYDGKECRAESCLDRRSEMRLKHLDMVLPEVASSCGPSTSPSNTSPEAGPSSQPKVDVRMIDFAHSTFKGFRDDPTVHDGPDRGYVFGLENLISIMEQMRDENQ
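ADP-Glo luminescence measures ADP made by human IP6K1 during a 2 h RT reaction with ATP/IP6 (mix at 1.3 mM/130 uM); top library doses 57.5 and 19.1 uM final.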
SNCA viab count = counter-screen for SNCA expression inhibitors: cell viability | actives 0.12% (n = 150,000) | HEK-293-SNCA-luc viability, GF-AFC fluorescence, 24 h | Potency, µM (doses to about 57.1 µM), without a hit: top-dose activity change, negative = cytotoxicity, actives largely listed as cytotoxic | AID 1671193;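 note: potency is the fitted concentration of half-maximal effect; 0% = DMSO-treated cells and -100% = medium-only wells without cells; nearly all actives have a fitted effect of over 30% in size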
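HEK-293-SNCA-luc cells (1500/well) plated 24 h, then exposed 24 h to a dilution series; GF-AFC added 30 min at 37C, fluorescence 405/540 nm; normalised to medium-only and DMSO wells, Hill fit.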
SNCA expr inhib = SNCA gene expression inhibition | Potency, µM (titrated, usually from 57.2 µM), for the others: top-dose activity change, negative = inhibition, hits mostly inhibitors | HEK-293 SNCA-luciferase knock-in, luminescence, 24 h | actives 0.17% (n = 140,000);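 note: potency is the fitted concentration of half-maximal effect; plate controls were DMSO cells for no effect and cell-free wells for full effect; nearly all actives have a fitted effect of over 45% in size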
KDM5B inhibitor = blocks human KDM5B histone demethylase activity; KDM5B demethylase, FDH-coupled NADH fluorescence (FDH is formaldehyde dehydrogenase); Potency, µM (series often up to 57.7 µM), hits mostly inhibitors; actives 2.6% (n = 220,000); AID 1347165; note: potency is the fitted concentration of half-maximal effect; 0% is about no effect; nearly all actives have a fitted effect of over 70% in size
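KDM5BΔAP (200 nM final) in 50 mM HEPES pH 7.5, 0.01% Tween-20 was preincubated 10 min at RT with compound over a concentration range. Substrate mix (H3K4me3 12.5 µM, α-KG 25 µM, Fe²⁺, ascorbate, NAD⁺, FDH) was added, and NADH fluorescence change over 30 min gave dose-response curves.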
The depositor's hits bear a star; i = inactive; ? = inconclusive; · = not tested or not shown; ! = repeats disagree; [ ] = remark or other dose. A selection: hits, their analogues and other compounds. The true share with any hit is near 2.8%. Unless noted, calls come from the whole dose curve; as a rule, active = well fitted curve in the direction sought with a large enough effect; inconclusive = small, poorly fitted or top-dose-only effect, or another doubt; inactive = no such curve, though single readings can be large; an effect the other way counts as inactive or inconclusive.

SMILES	IP6K1 inhibitor	SNCA viab count	SNCA expr inhib	KDM5B inhibitor
CCc1ccccc1-n1nc(-c2c(C)nc3scc(CC(=O)NCCC(C)C)n3c2=O)cc1C	0	-21%	?	25µM*
COc1ccc2c(c1)c1c(c(=O)n(Cc3ccccc3)c(=O)n1Cc1ccccc1Cl)n2C	-2	-1%	3.2µM*	i
O=C(Cc1ccccc1Cl)NCc1nnc2c(-c3nc(C4CC4)no3)cccn12	4	1%	-14%	?
COc1ccc(-c2cnc3[nH]cc(CC(=O)N4CCC(OC)CC4)c3c2)cc1	-2	-22%[87.6 µM]	10%[87.6 µM]	35µM*
CC1=C[C@@H](CNC(=O)CC(C)(C)C)[C@H](C(C)C)C[C@H]1CC(=O)O	3	9%[87.6 µM]	5%[87.6 µM]	28µM*
Cc1ccc(C(=O)Nc2ccc(-c3nc4ccccc4o3)cc2)cc1	·	·	·	i
COc1cccc(-c2nccc3c(=O)cc(N4CCOCC4)oc23)c1	-3	-7%[87.6 µM]	40%[87.6 µM]	35µM*
O=C(Cc1ccccc1F)N1CCC2(CC1)CN(c1ccncn1)CC2CO (centres undefined)	41	-1%[12.5 µM]	-20%	i
Cc1nnc(-c2cc(-c3ccc(N4CCOCC4)cc3)ccn2)n1Cc1ccccc1	-5	-6%[87.6 µM]	5%[87.6 µM]	20µM*
COc1ccccc1-c1nc2cnccn2c1NCCC(=O)Nc1ccc2c(c1)OCO2	1	?	-1%	28µM*
CC(=O)NC1CCN(Cc2cccc(-c3cccc(C)c3)c2)CC1	-7	4%[87.6 µM]	22%[87.6 µM]	·
CCOC(=O)[C@@H]1CN(C(=O)OCC)[C@H]2c3cccc(C)c3O[C@@H]12	5	·	·	·
COc1cccc(NC(=O)c2ccnc(-c3nnc4ccc(Nc5ccccc5)nn34)c2)c1	-15	?	-28%	i
Cc1cn2nc(C(=O)NCc3ccc(Cl)cc3)cc2c(N2CCCC2)n1	-9	11%	-5%	32µM*
CCc1ccccc1OCCN(C)Cc1ncc[nH]1	3	-4%	-1%	22µM*
COc1ccc(-c2cn3cc(C(=O)NCC(F)(F)F)nc3s2)cc1	-7	-25%[87.6 µM]	53%[87.6 µM]	·
COCCCNc1ncccc1-c1cc(-c2ccccc2)nc2c(C)noc12	-13	15%[87.6 µM]	-11%[87.6 µM]	40µM*
Cc1ccc(-c2cc3c(ccn3Cc3cccnc3)c(C3=CCOCC3)n2)cn1	-9	-2%[87.6 µM]	-8%[87.6 µM]	35µM*
COc1cc2c(cc1OC)C(C[C@H]1CN(S(=O)(=O)c3ccc(F)cc3)CC[C@H]1CC(=O)O)=NCC2	5	25%	3%	i
COc1ncc(-c2ccc3ncn(-c4ccc(F)cc4F)c(=O)c3n2)cn1	14	-7%[87.6 µM]	30%[87.6 µM]	40µM*
CCC(NC(=O)c1ccc2nc(-c3ccc(F)cc3)cn2c1)c1cccnc1 (centres undefined)	-5	2%	95%	28µM*
COC[C@H]1NC(=O)CC[C@H]1C(=O)N1CCN(c2ccccc2)CC1	12	22%	15%	·
CCc1nc2nccc(-c3ccsc3)n2n1	-3	11%	5%	25µM*
O=C(NC1CCNCC1)c1cc(C2CC2)nc2onc(C3CCNC3)c12 (centres undefined)	-1	7%	-25%	79µM*
O=C(CCc1ccccc1)NCC1CCCO1 (centres undefined)	·	·	·	i
SMILES	IP6K1 inhibitor	SNCA viab count	SNCA expr inhib	KDM5B inhibitor
c1ccc(OCc2noc(-c3ccc(NC4CCSC4)nc3)n2)cc1 (centres undefined)	14	-2%	59%	28µM*
COC(=O)[C@@H]1Cc2c([nH]c3ccccc23)[C@H]2C[C@@H](NC(C)C)C[C@@H](c3ccccc3)N21	-3	?	-17%[87.6 µM]	11µM*
Cc1ccc(-c2ccc3nnc(CNC(=O)c4ccc(Cl)cc4)n3n2)cc1	-6	-7%	21%	?
CCOc1cc(C2C(C(=O)OC)=C(C)NC3=C2C(=O)c2ccccc23)c(Br)cc1OC (centres undefined)	-2	3%	-18%	?
COc1ccccc1-c1nc(N2CCOCC2)cc2c1CN(c1ccccc1)C2=O	5	-4%[87.6 µM]	2%[87.6 µM]	35µM*
CN(C)CCNC(=O)c1nc2nc(-c3ccccc3)c(-c3ccccc3O)cc2n1C	-1	-2%[87.6 µM]	33%[87.6 µM]	?
Cn1ccc2c(C(=O)NCCc3cnc[nH]3)nc(-c3cccnc3)cc21	-16	-11%[87.6 µM]	-9%[87.6 µM]	i
COCCN1CCOc2nc(-c3cc(F)ccc3OC)ncc2C1=O	-11	3%[87.6 µM]	9%[87.6 µM]	32µM*
COc1cccc(-c2cc(C(=O)N3CCC(Cc4ccccc4)CC3)c3cnn(C)c3n2)c1	-9	·	·	·
CC(C)c1noc(-c2cccn3c(CNC(=O)c4ccccc4)nnc23)n1	4	2%	-9%	22µM*
Cc1ccc(CNC(=O)C2CCN(c3cc(C(F)(F)F)ncn3)CC2)cc1	16	-10%	-10%	i
O=C(COc1cc(O)c2c(=O)cc(-c3ccccc3)oc2c1)Nc1cccc(O)c1	·	·	·	i
CCOC(=O)c1ccc(N2C(=O)c3n[nH]c(-c4cccs4)c3C2c2cccc(OC)c2)cc1 (centres undefined)	-2	-21%	18µM*	?
CC(C)(C)c1ccc(-c2cc(C[C@H]3CNCC[C@H]3CC(=O)N3CCN(c4ccccn4)CC3)no2)cc1	7	?	-4%	i
COc1ccc(C(=O)NCc2nnc3ccc(-c4ccc(Cl)cc4)nn23)c(C)c1	12	1%	-9%	25µM*
CS(=O)(=O)c1cccc(OCC(=O)c2ccc(F)cc2)c1	·	·	·	i
COc1ccc(CN2CCN3C(=O)N(Cc4ccc(C)cc4)C[C@H]3C2)cc1	-2	-3%[87.6 µM]	-28%[87.6 µM]	i
CCNC(=O)N[C@H]1C[C@@H](Cc2cc(COc3ccccc3)on2)C1(C)C	5	-10%[87.6 µM]	39%[87.6 µM]	i
Cc1nn(C)cc1C(=O)N1CCC2(CC1)CN(c1ncccn1)CC2CO (centres undefined)	12	?	-16%	28µM*
COc1ccc(-c2cc3c(=O)n(CCNC(=O)c4ccc(OC)nc4)ccn3n2)cc1	0	-10%	33%	11µM*
COc1ccc(-c2c(-c3ccc(OCCN4CCCCC4)cc3O)n[nH]c2C)cc1OC	·	·	·	i
Cc1ccc(-c2cc3c(=O)n(CCNC(=O)c4cc(Cl)ccc4F)ccn3n2)c(C)c1	-2	2%	32%	?
CC(C)CNC(=O)c1cc(C(C)(C)C)nc2c1cnn2C	-3	-4%[87.6 µM]	-3%[87.6 µM]	·
CCCc1noc(-c2cn(C3CCN(C(=O)c4ccc(F)c(F)c4)CC3)nn2)n1	1	-7%	-20%	i
Fc1ccc(-c2ccnc3ncnn23)cc1	9	-7%	-17%	28µM*
SMILES	IP6K1 inhibitor	SNCA viab count	SNCA expr inhib	KDM5B inhibitor
Cc1nc2ncccn2c1C(=O)N1CCNCC(C(=O)O)C1 (centres undefined)	-6	-5%	-3%	22µM*
Cc1cc(C(F)(F)F)nc(CNC(=O)c2ccc3cccc(F)c3n2)n1	-3	-5%	13%	22µM*
Cc1cc(C)cc(-c2ccc(CN3CCCC3C(=O)NC3CC3)cc2)c1 (centres undefined)	-8	-6%	?	·
COc1ccc(-c2cc3c(=O)n(CCNC(=O)c4ccsc4)ccn3n2)cc1	-5	-11%	16%	22µM*
CC(C)(C)c1nc(C(=O)NCc2ccc(F)cc2)n2ccccc12	0	0%	4%	89µM*
CN1Cc2cccn2CC1CNC(=O)c1ccoc1 (centres undefined)	15	-7%	-4%	28µM*
Cc1ccsc1/C=C/C(=O)c1cc2ccccc2o1	·	·	·	i
CC(=O)N1CCC(N2CC[C@H](c3nc4ccccc4s3)C2)CC1	26	-8%[87.6 µM]	41%[87.6 µM]	32µM*

Screening data (PubChem BioAssay)
